MCF10A rereplic: A quantitative high throughput screen for small molecules that induce DNA re-replication in MCF 10a normal breast cells | MCF 10A DNA re-replication, Hoechst nuclear intensity, 48 h | Potency, µM (doses to about 46.1 µM), for inactives: top-dose activity, positive = re-replication, most hits filed as activators | actives 2.9% (n = 350,000) | AID 624296, 2012; further: % of control where 0% means no effect; nearly all actives have a fitted effect of over 50% in size
RGS4 inhibitor: Inhibitors of Regulator of G Protein Signaling (RGS) 4: qHTS | Potency, µM (doses to about 114 µM), for inactives: top-dose activity change, negative = inhibition, hits mostly inhibitors | Transcreener GDP fluorescence polarization, RGS4-accelerated GTP hydrolysis | Regulator of G-protein signaling 4 (Homo sapiens), P49798 | AID 504845, 2011 | actives 0.039% (n = 390,000); further: on the % scale 0 is the no-effect control and ±100 the full control effect; nearly all actives have a fitted effect of over 75% in size
Target sequence (P49798 whole entry, looked up): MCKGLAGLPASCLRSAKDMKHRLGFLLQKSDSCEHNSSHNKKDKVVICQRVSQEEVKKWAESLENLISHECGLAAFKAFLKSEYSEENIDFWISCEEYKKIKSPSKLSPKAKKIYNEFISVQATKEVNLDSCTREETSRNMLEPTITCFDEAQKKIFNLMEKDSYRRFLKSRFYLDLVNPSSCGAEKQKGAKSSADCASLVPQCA
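MLSMR compounds (23 nl, pin-transferred) preincubated 10 min at room temperature with a 500nM (2x) first reagent, then RGS4 at 900nM (2x) plus Transcreener GDP mix added; fluorescence polarization (620/688 nm) read before and after 90 min at 30 °C.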
KB-V1 cytotox: qHTS assay for MDR1-selective chemotherapeutics: Primary screen using the drug-selected MDR subline cells KB-V1 | KB-V1 MDR cells viability, CellTiter-Glo, 72 h | Potency, µM (titrated, usually from 46.1 µM), most hits filed as cytotoxic | actives 3.4% (n = 400,000) | AID 1347076, 2019; further: on the % scale 0 is the no-effect control and ±100 the full control effect; nearly all actives have a fitted effect of over 60% in size
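Following 72 h at 37 degrees C with compound, KB-V1 cell viability was read by CellTiter-Glo luminescence, medium being phenol-red-free DMEM plus 10% FBS; concentration-response parameters came from normalized, curve-fitted qHTS data.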
PTAP TSG101 blk: qHTS Assay for Iinhibitors of HIV-1 Budding by Blocking the Interaction of PTAP/TSG101; Tumor susceptibility gene 101 protein (Homo sapiens), Q99816; Fluorescence polarization, FITC-PTAP peptide / Tsg101 binding; Potency, µM (series often up to 115 µM), for the others: at the top dose activity change, negative = inhibition, most hits filed as inhibitors; 340,000 tested, under 10 active; AID 493005, 2010; active means well fitted inhibition curve with a large enough effect in the main read-out, with a control signal flat, not every such curve was filed as active; inconclusive means small, poorly fitted or top-dose-only effect, or effect the other way, or a change in a side signal; inactive means no such curve, though single readings can be large or run the other way; further: % of control where 0% means no effect
Target sequence (Q99816 whole entry, looked up): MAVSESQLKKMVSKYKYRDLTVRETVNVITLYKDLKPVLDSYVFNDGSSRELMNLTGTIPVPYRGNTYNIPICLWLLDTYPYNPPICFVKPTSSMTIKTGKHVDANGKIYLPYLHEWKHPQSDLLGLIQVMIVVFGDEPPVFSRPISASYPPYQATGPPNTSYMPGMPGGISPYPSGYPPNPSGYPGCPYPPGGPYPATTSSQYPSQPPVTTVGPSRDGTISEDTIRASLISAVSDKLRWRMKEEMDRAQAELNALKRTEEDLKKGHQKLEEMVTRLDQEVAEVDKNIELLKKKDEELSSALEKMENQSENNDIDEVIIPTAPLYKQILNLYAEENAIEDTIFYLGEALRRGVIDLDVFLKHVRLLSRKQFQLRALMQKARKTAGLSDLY
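Steps: Tsg101 binding domain dispensed (10 uM final), compounds pinned in DMSO, FITC-labeled PTAP-motif peptide added (50 nM final); after 20 min binding at room temperature, polarization measured.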
KB-3-1 tox: qHTS assay for MDR1-selective chemotherapeutics: Primary screen using the parental adenocarcinoma cell KB-3-1 | actives 1.4% (n = 400,000) | KB-3-1 viability, CellTiter-Glo ATP luminescence, 72 h | Potency, µM (titrated, usually from 46.1 µM), hits mostly cytotoxic; further: on the % scale 0 is the no-effect control and ±100 the full control effect; nearly all actives have a fitted effect of over 60% in size
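Cytotoxicity in the drug-sensitive parental line KB-3-1 was scored as loss of CellTiter-Glo luminescence following 72 h incubation with compound. Values come from curve fitting of normalized concentration-response data.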
SW480 rerep: A quantitative high throughput screen for small molecules that induce DNA re-replication in SW480 colon adenocarcinoma cells; SW480 DNA re-replication, Hoechst DNA content imaging, 48 h; Potency, µM (highest dose often 46.1 µM), without a hit: top-dose re-replication activation, hits mostly activators; actives 1.8% (n = 340,000); AID 624297, 2012; further: % of control where 0% means no effect; nearly all actives have a fitted effect of over 55% in size
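DNA re-replication was detected as more nuclei of elevated Hoechst intensity after 48 hr exposure to compound (23 nL pinned per well of 250 cells).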
Active calls of the source: *; ! = a repeat was not active; [ ] = another dose, or the depositor's remark. This is a sample that favours compounds with a hit; in the whole collection about 6.6% have one here. Unless noted, the call rests on the fitted dose curve; in most records, active means well fitted curve in the direction sought with a large enough effect; inconclusive means small, poorly fitted or top-dose-only effect, or another doubt; inactive means no such curve, though single readings can be large; an effect the other way counts as inactive or inconclusive. Potency means the concentration at half of the fitted maximal effect.

For Cc1cc(OCCCCNC(C)C)cc(C(C)C)c1 the results were MCF10A rereplic inconclusive, RGS4 inhibitor 7%, KB-V1 cytotox 21µM*, PTAP TSG101 blk 0%, KB-3-1 tox inactive and SW480 rerep inconclusive.
For Cc1cc(NC2CCCCC2)nc(-c2ccccc2O)n1 the results were MCF10A rereplic 18µM*, RGS4 inhibitor -16%, KB-V1 cytotox inconclusive, PTAP TSG101 blk 3%, KB-3-1 tox inconclusive and SW480 rerep 0%.
CCc1ccc(C(=O)c2cn(CC(=O)NCc3ccc(C)cc3)c3nc(C)ccc3c2=O)cc1 was read as RGS4 inhibitor 7%, KB-V1 cytotox inactive and KB-3-1 tox inactive.
CCN=C1S/C(=C\c2ccc(Sc3ccc(Cl)cc3)o2)C(=O)N1CC was read as MCF10A rereplic inconclusive, RGS4 inhibitor -18%, KB-V1 cytotox inactive, PTAP TSG101 blk -2%, KB-3-1 tox inconclusive and SW480 rerep inconclusive.
Oc1ccccc1Nc1nc(NCc2ccco2)c2ccccc2n1 was read as MCF10A rereplic inconclusive, RGS4 inhibitor -36%, KB-V1 cytotox inactive, PTAP TSG101 blk -1%, KB-3-1 tox inactive and SW480 rerep 0%.
For OCCNCc1ccc(OCc2ccc(Cl)cc2Cl)cc1 the results were MCF10A rereplic inconclusive, RGS4 inhibitor -1%, KB-V1 cytotox inactive, PTAP TSG101 blk -5%, KB-3-1 tox inactive and SW480 rerep 4.1µM*.
CC(C)CN1C(=O)C(=O)N(CC(=O)c2ccc3c(c2)CCCC3)C1=O was read as MCF10A rereplic 9%, RGS4 inhibitor 3%, KB-V1 cytotox 16µM*, PTAP TSG101 blk 1%, KB-3-1 tox inactive and SW480 rerep -1%.
`NNc1nc2ccc(Cl)cc2s1` gave MCF10A rereplic 21µM*, RGS4 inhibitor -20%, KB-V1 cytotox inconclusive, PTAP TSG101 blk 0%, KB-3-1 tox inconclusive and SW480 rerep inconclusive.
`Cn1c(CN2CCCCC2)nc2cc(NC(=O)c3ccccc3Cl)ccc21` gave MCF10A rereplic -3%, RGS4 inhibitor -19%, KB-V1 cytotox 15µM*!, PTAP TSG101 blk -4%, KB-3-1 tox inconclusive and SW480 rerep 0%.
For CCOc1ccc(CNC(=O)c2ccc(-c3nc(CS(=O)(=O)c4ccccc4)c(C)o3)cc2)cc1 the results were RGS4 inhibitor -6%, KB-V1 cytotox inconclusive and KB-3-1 tox inactive.
COc1cc2c(cc1NC(=O)COC(=O)[C@@H](NS(=O)(=O)c1cccc(Cl)c1)C(C)C)oc1ccccc12 was read as MCF10A rereplic 7%, RGS4 inhibitor 3%, KB-V1 cytotox 23µM*, PTAP TSG101 blk -4%, KB-3-1 tox inactive and SW480 rerep 15%.
`FC(F)(F)c1cccc(Cn2nnnc2-c2ccc(Cl)cc2)c1` gave MCF10A rereplic 7%, RGS4 inhibitor -14%, KB-V1 cytotox 15µM*, PTAP TSG101 blk -6%, KB-3-1 tox inconclusive and SW480 rerep -6%.
Screening COc1ccccc1-c1oc2ccccc2c1-c1ccc2c(c1)OCO2 returned MCF10A rereplic inconclusive, RGS4 inhibitor 7%, KB-V1 cytotox inactive, PTAP TSG101 blk 1%, KB-3-1 tox inactive and SW480 rerep -5%.
`O=C(Cn1cc(C(F)(F)F)ccc1=O)N/N=C/c1ccccc1O` gave MCF10A rereplic 0%, RGS4 inhibitor -12%[11.4 µM], KB-V1 cytotox inactive, PTAP TSG101 blk 1%, KB-3-1 tox inactive and SW480 rerep 5.8µM*.
Screening COCc1c(C(=O)N2CCN(S(=O)(=O)c3ccccc3Cl)CC2)oc2ccccc12 returned MCF10A rereplic 1%, RGS4 inhibitor 16%, KB-V1 cytotox inactive, PTAP TSG101 blk -6%, KB-3-1 tox inactive and SW480 rerep 1%.
`Cc1ccc(C(=O)NN(C)c2nc3ccccc3nc2C(F)(F)F)cc1` gave MCF10A rereplic 4.6µM*, RGS4 inhibitor 12%, KB-V1 cytotox inconclusive, PTAP TSG101 blk -3%, KB-3-1 tox 5.8µM* and SW480 rerep 13µM*.
Screening COc1ccc(N2CCN(C(=O)c3ccc4c(c3)OCO4)CC2)cc1 returned MCF10A rereplic inconclusive, RGS4 inhibitor 4%, KB-V1 cytotox 21µM*, PTAP TSG101 blk -5%, KB-3-1 tox inactive and SW480 rerep -4%.
For COc1ccc(C2=NOC(C(=O)NCc3cccs3)C2)cc1 (configuration not stated) the results were MCF10A rereplic 9.2µM*, RGS4 inhibitor -3%, KB-V1 cytotox 2.9µM*, PTAP TSG101 blk -6%, KB-3-1 tox 6.5µM* and SW480 rerep -3%.
Screening Cc1ccc(/C=C/C(=O)Nc2sc3c(c2C#N)CCCC3)o1 returned MCF10A rereplic inconclusive, RGS4 inhibitor 29%[11.4 µM], KB-V1 cytotox inactive, PTAP TSG101 blk -10%, KB-3-1 tox inactive and SW480 rerep 1.2µM*.
Screening O=C(/C=C/c1ccncc1)c1ccc2c(c1)OCCO2 returned MCF10A rereplic inconclusive, RGS4 inhibitor inconclusive, KB-V1 cytotox inconclusive, PTAP TSG101 blk 0%, KB-3-1 tox 23µM* and SW480 rerep inconclusive.
`CCOc1ccccc1NS(=O)(=O)c1c(C)nc2sccn2c1=O` gave RGS4 inhibitor -7%, KB-V1 cytotox inactive and KB-3-1 tox inactive.
`CCCOC(=O)CSc1nnc(-c2ccccc2)o1` gave RGS4 inhibitor 5%, KB-V1 cytotox inactive and KB-3-1 tox inactive.
`Cc1ccc(N(CC(=O)N2CCN(c3cccc(C)c3C)CC2)S(=O)(=O)c2c(C)nn(C)c2C)cc1` gave RGS4 inhibitor 31%, KB-V1 cytotox inactive and KB-3-1 tox inactive.
Screening CCOC(=O)CCn1c(=O)c2cccn2c2cccnc21 returned RGS4 inhibitor -17%.
